# CYP2C9 inh – blockers of cytochrome P450 2C9 activity – biochemical, luminescence, ADME assay, primary screen; 96,000 compounds, 20% hits; inhibition, % at 5 µM; CYP2C9 Supersomes, luciferin-H conversion; AID 777, 2007; P11712;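 active = blocking of liver enzyme CYP2C9 beyond about 50% at 5 µM, limit read from the data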
# PostGolgi yeast – phenotypic screen on post-Golgi transport, primary screen; AID 739, 2007; 98,000 compounds, 0.9% hits; post-Golgi transport phenotypic cell assay; inhibition, % at 10 µM;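 note: yeast cells grown in 1536-well plates; yeast grown about 18 h at 30C before absorbance read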
# CYP2C9 act – human CYP2C9 activators, primary screen, biochemical, luminescence | recombinant CYP2C9, luciferin-H conversion; hits give high values; factor 1 = untreated enzyme, 0 = blocked | activation factor at 5 µM | 96,000 compounds, 1.4% hits;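 active = activation factor of 2 or more for CYP2C9 at a 5 µM dose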
# CYP2C19 activ – human CYP2C19 activators, primary screen, biochemical, luminescence. activation factor at 5 µM. AID 1025, 2008. 96,000 tested, under 10 active. recombinant CYP2C19, luciferin-H EGE luminescence; hits give high values; 0 = fully inhibited enzyme, 1 = untreated enzyme;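 active = activation factor of at least 2 at 5 µM in the primary screen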
# PostGolgi ctrl – growth inhibition of yeast control strain, primary screen, counter-screen for post-Golgi transport modulator project; efflux-deficient yeast background strain, growth absorbance A615, 16 h; inhibition, % at 10 µM; 98,000 compounds, 5% hits
# CYP2C19 inh – blockers of cytochrome P450 2C19 activity – biochemical, luminescence, ADME assay, primary screen | P33261 | CYP2C19 Supersomes, luciferin-H EGE luminescence, 30 min | 96,000 compounds, 21% hits | inhibition, % at 5 µM;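 active = CYP2C19 inhibition above a set limit at 5 µM in the primary screen, cut at about 50% in these data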
# A number is an active result; n = inactive; x = no result given. Compounds with a hit are over-represented: about 32% of the library has one in this group of screens. Cut-off read from the data, not from the text of the source, unless noted: active = inhibition above about 30%; inactive = the rest.
SMILES,CYP2C9 inh,PostGolgi yeast,CYP2C9 act,CYP2C19 activ,PostGolgi ctrl,CYP2C19 inh
CC(C)Cc1nc(SCC(=O)Nc2ccc(S(N)(=O)=O)cc2)n[nH]1,n,n,n,n,n,n
CCOC(=O)N1CCC(NC(=O)CS(=O)(=O)Cc2nc(-c3cccc(OC)c3)oc2C)CC1,n,n,n,n,n,n
Cc1cc(C)nc(NS(=O)(=O)c2ccccc2)n1,n,n,n,n,n,n
CSc1cccc(NC(=O)c2ccc(Cl)nc2)c1,n,n,n,n,n,n
CCC1(C)Cc2c(sc3nc(SC)n(Cc4ccccc4)c(=O)c23)CO1 (configuration not stated),90.3,n,n,n,n,n
Cc1cc(C)n2nc(SCN3C(=O)c4ccccc4C3=O)nc2n1,n,n,n,n,n,83
COc1ccc2[nH]c(=O)c(CN(Cc3ccco3)C(=O)c3ccccc3)cc2c1,n,n,n,n,n,n
Cn1c(Cc2ccccc2)nnc1SCC(=O)N1CCOCC1,n,n,n,n,n,n
CCN(CC)C(=O)N1CCC(NC(=O)c2ccccc2)CC1,n,n,n,n,n,n
[O-]/[N+](=C/c1ccc(F)cc1)c1ccccc1,n,n,n,n,32.7,n
O=C(OCc1ccc(F)cc1)c1ccc2c(c1)-c1ccccc1C2=O,n,n,n,n,38,n
Cc1cc(C)c(C#N)c(SCC(=O)OC2CCCCC2)n1,60.4,n,n,n,n,66.5
COC(=O)c1ccc(COc2cccc(OC)c2)o1,n,n,n,n,n,n
COc1cc(/C=N/NC(=Nc2ccc(C)cc2)c2nc3ccccc3s2)ccc1O,94,n,n,n,55,n
COc1ccc(-n2nnnc2SCC(=O)c2cc3ccccc3o2)cc1,76.3,n,n,n,35.1,90.8
CCCCOc1ccc(-c2ncc(C(=O)O)c(C)n2)cc1,n,44,n,n,n,n
O=C(O)CSc1cccc2cccnc12,n,n,n,n,n,n
CC(C)CC(NC(N)=O)C(=O)OCC(=O)NC(=O)NC1CCCC1 (configuration not stated),n,n,n,n,n,57
CCc1ccccc1NC(=O)CN1CCC(NC(=O)COC)CC1,n,n,n,n,n,n
O=C(NCCCN1CCOCC1)c1cc(-c2cccs2)on1,n,n,n,n,n,n
Cc1ccc(-c2nc(CSCC(=O)NCc3cccnc3)c(C)o2)cc1,n,n,n,n,n,n
Cc1nnc(SCC(=O)Nc2ncc(Cc3ccc(F)cc3)s2)n1N,n,n,n,n,n,n
COC(=O)c1cc(=O)c2ccc(OC)cc2o1,n,x,n,n,x,n
Cc1ccc(N(Cc2ccccc2F)S(C)(=O)=O)cc1C,73,n,n,n,n,98
CCOC(=O)N1CCN(c2ccc(C(=O)c3cccc(F)c3)cc2)CC1,82,n,n,n,n,67
SMILES,CYP2C9 inh,PostGolgi yeast,CYP2C9 act,CYP2C19 activ,PostGolgi ctrl,CYP2C19 inh
COC(=O)c1ccc(CSc2nnc(CNC(=O)c3cccs3)o2)o1,n,n,n,n,n,n
CCN(CC)C(=O)CSc1nc(N)c2c3c(sc2n1)CC(C)CC3 (configuration not stated),53.9,n,n,n,n,56.2
CCN(CCCn1c(SCC#N)nc2ccccc2c1=O)c1ccccc1,93,n,n,n,n,77
C=C(C)c1cccc(C(C)(C)NC(=O)N2CCCCC2CC)c1 (configuration not stated),89,n,n,n,n,51
c1cc2c(cc1-c1cnc3n1CCC3)OCCO2,n,n,n,n,37,n
COC(=O)c1ccc(C)c(NC(=O)Cc2coc3cc(OC)ccc23)c1,97.9,n,n,n,n,95.1
CCOC(=O)CSc1nnc2n(C3CCCCC3)c(=O)c3c4c(sc3n12)CCCC4,63.0,n,n,n,n,53.8
CCOC(=O)CNC(=O)CSc1nc2sc(C)c(C)c2c(=O)n1C,50,n,n,n,n,70
O=C(NCC(=O)N(CC1CCCO1)C1(C(=O)NC2CCCCC2)CCCCC1)c1ccccc1 (configuration not stated),n,n,n,n,n,n
O=c1[nH]c2cc3c(cc2cc1CN(CC1CCCO1)S(=O)(=O)c1ccccc1)OCCO3 (configuration not stated),n,n,n,n,n,n
O=C(NCc1ccccc1)c1ccc(COCC(F)(F)F)o1,n,n,n,n,n,85.2
CC1CCCC/C1=N/Nc1ccc([N+](=O)[O-])cc1[N+](=O)[O-] (configuration not stated),n,n,n,n,36.4,n
CC(C)c1ccccc1OCCCCCNCCO,n,n,n,n,n,59
O=C1NC2(CCCCC2)N=C1c1ccc(F)cc1,n,n,n,n,n,n

# Screening results: PubChem, several laboratories
